Experimental findings from PubChem BioAssay (NCI) are described below.

Each structure is given as a SMILES string. Compounds without any hit were thinned out: in the full panel of roughly 79,000, 15% have a hit. Values without a mark were called inactive. Active and inactive are the calls of the source. Rule as the data show it: active = growth inhibition above about 70%; inactive = the rest.

Assay [1] in a line: NCI Yeast Anticancer Drug Screen. Data for the rad50 strain (AID 155).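 Also: 0% = growth of vehicle-only cultures of the same strain.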 To be noted: S. cerevisiae rad50 strain growth inhibition; at 50.0 µM; hits give high values. Summed up: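 DNA repair mutant yeast, compound exposure, growth read-out; inhibition is taken relative to vehicle.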
Assay [2] is described as follows: NCI Yeast Anticancer Drug Screen. Data for the mec2-1 strain (AID 157). To be noted: S. cerevisiae mec2-1 strain, at 50.0 µM, hits give high values. A digest of the protocol:
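Strain: mec2-1 (DNA repair/cell cycle alteration). Compound exposure, then growth measured; inhibition expressed relative to vehicle.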

Assay [3] is described as follows: NCI Yeast Anticancer Drug Screen. Data for the sgs1 mgt1 strain (AID 161).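 Also: 0% = growth of cultures given vehicle only.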 As to conditions: S. cerevisiae sgs1 mgt1 strain, at 50.0 µM, hits give high values. A digest of the protocol:
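Read-out: growth inhibition vs vehicle controls. Cells: mutant yeast strain deficient in DNA damage repair.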

Assay [4] in a line: NCI Yeast Anticancer Drug Screen. Data for the cln2 rad14 strain (AID 165).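 Also: 0% = growth equal to vehicle treated cultures.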 To be noted: S. cerevisiae cln2 rad14 strain, at 50.0 µM, hits give high values. Summed up:
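Compounds are applied to the cln2 rad14 yeast strain, and growth is then compared with that of vehicle-treated cultures to give inhibition.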

Assay [5] can be described thus: NCI Yeast Anticancer Drug Screen. Data for the bub3 strain (AID 167). As to conditions: S. cerevisiae bub3 mutant strain, at 50.0 µM, hits give high values. Summed up:
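In this screen, a yeast mutant lacking normal mitotic checkpoint function is challenged with compound. Relative growth versus vehicle gives the inhibition value.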

Assay [6] in a line: NCI Yeast Anticancer Drug Screen. Data for the mlh1 rad18 strain (AID 175). To be noted: S. cerevisiae mlh1 rad18 strain growth inhibition; at 50.0 µM; hits give high values. Summed up:
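Read-out is yeast growth inhibition, calculated against vehicle-only controls. The compound was applied to a strain engineered with DNA damage repair alterations.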

`CC(Br)C(=O)C(CCN(C)C)(c1ccccc1)c1ccccc1` (stereo unspecified): the growth inhibition in assay [1] was 17.6%; in assay [2], -0.05%; in assay [3], 7.95%; in assay [4] it was -6.4%; in assay [5], 21.8%; in assay [6] it was 17.1%.
Take `C=CCN1CN(c2ccccc2)C2(CCN(CCCC3(c4ccc(F)cc4)OCCO3)CC2)C1=O`: the growth inhibition in assay [1] is -18.1%; in assay [2], -7.55%; in assay [3], 1.4%; in assay [4] it was 0.4%; in assay [5], 0.7%; in assay [6] it was -13.8%.
Regarding `[O-][Cl+3]([O-])([O-])O.[O-][n+]1c2ccccc2nc2ccccc21.[Zn+2]`, the growth inhibition is 58.1% in assay [1]; 36.1% in assay [2]; 18.6% in assay [3]; 14.8% in assay [4]; 28.3% in assay [5]; 41.5% in assay [6].
On to `[N-]=[N+]=Nc1ccnc2cc(Cl)ccc12`, for which the growth inhibition in assay [1] was -29.9%; in assay [2] it was -5.55%; in assay [3], -9.05%; in assay [4] it was -68%; in assay [5], -5.45%; in assay [6] it was -10.7%.
With `O=C(N/N=C/c1cc(Cl)cc(Cl)c1[O-])c1ccccc1O.O=C(N/N=C/c1cc(Cl)cc(Cl)c1[O-])c1ccccc1O.[Cu+2]`, the growth inhibition was -6.05% in assay [1]; -16.2% in assay [2]; -17.8% in assay [3]; -38.2% in assay [4]; -12.7% in assay [5]; 12.3% in assay [6].
With `O=C1NC(=S)NC(=O)C1=Cc1ccco1`, the growth inhibition in assay [1] is -4.55%; in assay [2] it was -19.9%; in assay [3] it was -17%; in assay [4], 27.6%; in assay [5], -11.2%; in assay [6], -19.6%.
In the case of `CCP(c1ccccc1)c1ccccc1`, the growth inhibition in assay [1] was -0.4%; in assay [2], 12.4%; in assay [3], 13.1%; in assay [4] it was 0.95%; in assay [5], -40.8%; in assay [6] it was -12%.
Turning to `CC(C)(C)OO`, the growth inhibition in assay [1] is 5.35%; in assay [2] it was 7.05%; in assay [3], 0.95%; in assay [4], -0.6%; in assay [5], 22.4%; in assay [6] it was -17%.
On to `O=[C-]C(F)(F)F.[C-]#[O+].[C-]#[O+].[C-]#[O+].[Mo].[c-]1[c-][c-][cH-][c-]1`, for which the growth inhibition was 5.2% in assay [1]; 13.3% in assay [2]; 0.8% in assay [3]; 25.9% in assay [4]; 21.4% in assay [5]; 7.05% in assay [6].
As for `Cc1csc2sc3ccccc3[n+]12`, the growth inhibition was 5.75% in assay [1]; -6.85% in assay [2]; -0.5% in assay [3]; -5.8% in assay [4]; -11.9% in assay [5]; -34.1% in assay [6].
Take `CC1=CC(=O)[C@@H](O)[C@]2(C)[C@H]3[C@@]4(O)OC[C@]35[C@H]([C@@H](C)[C@H]4O)[C@@H](O)C(=O)O[C@@H]5C[C@@H]12`: the growth inhibition in assay [1] was 41.8%; in assay [2], 9.7%; in assay [3], 36%; in assay [4], 30.2%; in assay [5], 15.2%; in assay [6], 35.9%.
On to `C=CCOC(=O)C(Br)CC` (stereo unspecified), for which the growth inhibition in assay [1] is 7.65%; in assay [2], -3.2%; in assay [3], -3.7%; in assay [4] it was -6.25%; in assay [5], 11.9%; in assay [6], -14.5%.
As for `CN(C)c1ccc(C=C2C(=O)NC(=O)NC2=O)cc1`, the growth inhibition in assay [1] was 37.9%; in assay [2], -16.4%; in assay [3], 19.1%; in assay [4], 14.4%; in assay [5], 14.8%; in assay [6], 9.65%.
`O=S(=O)(c1ccccc1)c1ccccc1`: the growth inhibition is -2.9% in assay [1]; 1.55% in assay [2]; 1.6% in assay [3]; -8.05% in assay [4]; 0.1% in assay [5]; -37.9% in assay [6].
As to `O=C(O)C(CSC(c1ccccc1)(c1ccccc1)c1ccccc1)N1C(=O)c2ccccc2C1=O` (stereo unspecified), the growth inhibition in assay [1] was 98.8% (active); in assay [2] it was 99.2% (active); in assay [3], 99.3% (active); in assay [4], 96.8% (active); in assay [5], 98.8% (active); in assay [6], 99% (active).
Turning to `O=C(CP(=O)(O)O)c1cccs1`, the growth inhibition in assay [1] is -10.6%; in assay [2], -10.3%; in assay [3] it was -28%; in assay [4] it was -10.8%; in assay [5], -17.8%; in assay [6], -18.9%.
In the case of `O=[N+]([O-])c1cc(Cl)c(Cl)c([N+](=O)[O-])c1Cl`, the growth inhibition in assay [1] is -7.05%; in assay [2], -18.3%; in assay [3], 6.4%; in assay [4] it was -23.8%; in assay [5], -1.95%; in assay [6], 6.8%.
On to `C[Si](C)(C)[C@@]1([Se]c2ccccc2)CC[C@@H]1C(=O)c1ccccc1`, for which the growth inhibition in assay [1] was -11.6%; in assay [2], -26.4%; in assay [3], -26.4%; in assay [4] it was -18.2%; in assay [5], -27.4%; in assay [6] it was -23.9%.
As for `C=CCC1(C(=C)C)C(=O)NC(=O)NC1=O`, the growth inhibition in assay [1] is 6.05%; in assay [2], 6.05%; in assay [3], 1.4%; in assay [4], 2.75%; in assay [5] it was -13.8%; in assay [6], -11.3%.
Take `CC(C)CC1C(=O)NCCC(NC(=O)C(N)Cc2ccc(O)cc2)C(=O)NC(Cc2ccccc2)C(=O)NC(Cc2ccccc2)NC1=O` (stereo unspecified): the growth inhibition is -1.2% in assay [1]; -14.2% in assay [2]; -23.9% in assay [3]; 3.9% in assay [4]; -10.8% in assay [5]; -28.1% in assay [6].
As to `C#CCOCC(O)C[As](=O)(O)c1cccc(Cl)c1` (stereo unspecified), the growth inhibition in assay [1] is 5.85%; in assay [2] it was 16.5%; in assay [3], 7.9%; in assay [4] it was -5.3%; in assay [5], 10.7%; in assay [6], -8.75%.
